What all share (details): mRNA level, 48 h; actives raise or lower the signal
Read-out in test [1]: Ezrin (EZR), EZR (gene 7430)
Kind of test: LTEA_HepaRG_EZR: Life Technologies and Expression Analysis (LTEA) Assay for Ezrin (EZR) using HepaRG (AID 2283491). In outline: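 EZR transcript levels came from Fluidigm qRT-PCR and were normalized to three housekeeping genes after 48 h chemical exposure of HepaRG cells. Dosing used an 8-point half-log series with a 100 uM top concentration in 0.5% DMSO, tested in duplicate; both directions were fitted versus vehicle.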

Read-out in test [2]: Fatty Acid-Binding Protein 1 (FABP1), FABP1 (gene 2168)
Nature of the test: LTEA_HepaRG_FABP1: Life Technologies and Expression Analysis (LTEA) Assay for Fatty Acid-Binding Protein 1 (FABP1) using HepaRG (AID 2283494). In short, it runs like this:
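Differentiated human HepaRG cells exposed 48 h in serum-free induction medium to eight half-log concentrations up to 100 uM (0.5% DMSO), duplicate. FABP1 mRNA by qRT-PCR, normalised to ACTB, GAPDH, POLR2A; bidirectional fitting against DMSO.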

Read-out in test [3]: Cytochrome P450 7A1 (Homo sapiens) (UniProt P22680)
Kind of test: LTEA_HepaRG_CYP7A1: Life Technologies and Expression Analysis (LTEA) Assay for Cytochrome P450 7A1 (CYP7A1) using HepaRG (AID 2283496). In outline: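 HepaRG cells plated 48 h, then switched to serum-free induction medium and exposed in duplicate for 48 h to 8-point half-log series from 100 uM in 0.5% DMSO. CYP7A1 mRNA by qRT-PCR (TaqMan), normalized to ACTB/GAPDH/POLR2A; bidirectional fit versus DMSO.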

Read-out in test [4]: Glutathione S-Transferase (GSTA2), GSTA2 (gene 2939)
Nature of the test: LTEA_HepaRG_GSTA2: Life Technologies and Expression Analysis (LTEA) Assay for Glutathione S-Transferase (GSTA2) using HepaRG (AID 2283497). In short, it runs like this:
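Differentiated human HepaRG cells were exposed in duplicate for 48 h in serum-free induction medium, 8 points from 100 uM top in half-log steps, 0.5% DMSO. GSTA2 mRNA was measured by TaqMan qRT-PCR, normalized to ACTB, GAPDH and POLR2A; bidirectional fit versus DMSO.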

Read-out in test [5]: Glutamate-cysteine ligase catalytic (GCLC), GCLC (gene 2729)
Kind of test: LTEA_HepaRG_GCLC: Life Technologies and Expression Analysis (LTEA) Assay for Glutamate-cysteine ligase catalytic (GCLC) using HepaRG (AID 2283498). In outline:
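Differentiated HepaRG cells exposed 48 h in serum-free induction medium, eight-point half-log series topping at 100 uM in 0.5% DMSO, duplicates. GCLC mRNA by qRT-PCR normalized to ACTB, GAPDH and POLR2A, fitted bidirectionally versus DMSO.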

Read-out in test [6]: growth arrest and DNA damage 45 (GADD45G), GADD45G (gene 10912)
Nature of the test: LTEA_HepaRG_GADD45G: Life Technologies and Expression Analysis (LTEA) Assay for growth arrest and DNA damage 45 (GADD45G) using HepaRG (AID 2283499). In short, it runs like this:
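Human hepatic HepaRG line treated 48 h with chemicals (eight concentrations, half-log steps from 100 uM); transcript induction or repression of GADD45G scored by qRT-PCR versus DMSO vehicle.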

Read-out in test [7]: Glutamate-cysteine ligase regulatory (GCLM), GCLM (gene 2730)
Kind of test: LTEA_HepaRG_GCLM: Life Technologies and Expression Analysis (LTEA) Assay for Glutamate-cysteine ligase regulatory (GCLM) using HepaRG (AID 2283500). In outline: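 Differentiated HepaRG cells exposed 48 h in serum-free induction medium to eight half-log concentrations up to 100 uM (0.5% DMSO). GCLM mRNA by TaqMan qRT-PCR, normalized to ACTB, GAPDH and POLR2A; bidirectional fit versus DMSO.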

Read-out in test [8]: Glutathione S-transferase M3 (GSTM3), GSTM3 (gene 2947)
Nature of the test: LTEA_HepaRG_GSTM3: Life Technologies and Expression Analysis (LTEA) Assay for Glutathione S-transferase M3 (GSTM3) using HepaRG (AID 2283501). In short, it runs like this:
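Changes in GSTM3 expression, an oxidative-stress marker, were scored by bidirectional curve fitting against 0.5% DMSO vehicle. Human HepaRG cultures received chemicals for 48 h in duplicate, highest concentration 100 uM with half-log dilutions.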

Read-out in test [9]: Heat shock 70 kDa protein 1 (HSPA1A), gene 3303
Nature of the test: LTEA_HepaRG_HSPA1A: Life Technologies and Expression Analysis (LTEA) Assay for Heat shock 70 kDa protein 1 (HSPA1A) using HepaRG (AID 2283502). In short, it runs like this: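 Human HepaRG cells in serum-free induction medium were exposed in duplicate for 48 h to 8 half-log concentrations, highest 100 uM, in 0.5% DMSO. HSPA1A mRNA read by TaqMan qRT-PCR, normalized to ACTB, GAPDH, POLR2A, fitted bidirectionally against DMSO.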

Read-out in test [10]: Hypoxia-inducible factor 1-alpha (Homo sapiens) (UniProt Q16665)
Nature of the test: LTEA_HepaRG_HIF1A: Life Technologies and Expression Analysis (LTEA) Assay for Hypoxia-inducible factor 1 (HIF1A) Trancription factor using HepaRG (AID 2283503). In short, it runs like this: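 Differentiated HepaRG cells in serum-free induction medium exposed 48 h, in duplicate, to 8-point half-log series from 100 uM in 0.5% DMSO. HIF1A mRNA measured by TaqMan qRT-PCR, normalized to ACTB/GAPDH/POLR2A, fitted bidirectionally versus DMSO.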

Read-out in test [11]: 3-Hydroxy-3-Methylglutaryl-CoA Synthase 2 (HMGCS2), HMGCS2 (gene 3158)
Kind of test: LTEA_HepaRG_HMGCS2: Life Technologies and Expression Analysis (LTEA) Assay for 3-Hydroxy-3-Methylglutaryl-CoA Synthase 2 (HMGCS2) using HepaRG (AID 2283504). In short, it runs like this:
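Expression of HMGCS2 in human HepaRG liver cells is measured by qRT-PCR 48 h after dosing (highest 100 uM, half-log series, 0.5% DMSO). Values come from bidirectional concentration-response fitting with DMSO as baseline.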

Read-out in the next test: HGF (gene 3082)
Kind of test: LTEA_HepaRG_HGF: Life Technologies and Expression Analysis (LTEA) Assay for Hepatocyte Growth Facto (HGF) using HepaRG (AID 2283505). In outline: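 Gain or loss of HGF mRNA in human HepaRG liver cells after 48 h chemical exposure; eight concentrations up to 100 uM with 0.5% DMSO vehicle, quantified by TaqMan qRT-PCR.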

Read-out in test [12]: Insulin Like Growth Factor 1 (IGF1), IGF1 (gene 3479)
Nature of the test: LTEA_HepaRG_IGF1: Life Technologies and Expression Analysis (LTEA) Assay for Insulin Like Growth Factor 1 (IGF1) using HepaRG (AID 2283506). In outline: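 Differentiated HepaRG cells in serum-free induction medium, exposed 48 h in duplicate to 8 half-log concentrations up to 100 uM in 0.5% DMSO. IGF1 mRNA by Fluidigm qRT-PCR, normalised to ACTB, GAPDH and POLR2A.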

Read-out in test [13]: Insulin-like growth factor-binding protein 1 (IGFBP1), IGFBP1 (gene 3484)
Kind of test: LTEA_HepaRG_IGFBP1: Life Technologies and Expression Analysis (LTEA) Assay for Insulin-like growth factor-binding protein 1 (IGFBP1) using HepaRG (AID 2283508). In outline: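 mRNA induction or loss was quantified by qRT-PCR after 48 h chemical exposure of human HepaRG cells, with 0.5% DMSO as vehicle and baseline. Concentration-response over eight points up to 100 uM.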

Read-out in test [14]: Interleukin 6 (IL6), IL6 (gene 3569)
Nature of the test: LTEA_HepaRG_IL6: Life Technologies and Expression Analysis (LTEA) Assay for Interleukin 6 (IL6) using HepaRG (AID 2283509). In outline:
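HepaRG cells exposed in duplicate for 48 h to eight half-log concentrations, top 100 uM, in 0.5% DMSO serum-free induction medium. mRNA measured by qRT-PCR, normalized to ACTB, GAPDH and POLR2A. Bidirectional fit versus DMSO.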

Read-out in test [15]: Interleukin 6 Receptor (IL6R), IL6R (gene 3570)
Nature of the test: LTEA_HepaRG_IL6R: Life Technologies and Expression Analysis (LTEA) Assay for Interleukin 6 Receptor (IL6R) using HepaRG (AID 2283510).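 As to AC50: TaqMan qRT-PCR signal normalized to ACTB GAPDH and POLR2A housekeeping genes.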 In short, it runs like this:
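Differentiated HepaRG cells, plated 48 h, then exposed in duplicate for 48 h in serum-free induction medium to 8 half-log concentrations (top 100 uM, 0.5% DMSO). IL6R mRNA measured by TaqMan qRT-PCR, normalized to ACTB/GAPDH/POLR2A; bidirectional fit vs DMSO.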

Read-out in test [16]: Cytochrome P450 3A7 (Homo sapiens) (UniProt P24462)
Kind of test: LTEA_HepaRG_CYP3A7: Life Technologies and Expression Analysis (LTEA) Assay for CYP3A7 using HepaRG (AID 2283492). In outline:
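Cells were thawed, plated, cultured 48 h, then treated for a further 48 h with chemicals (eight-point half-log series from 100 uM, 0.5% DMSO). RNA was isolated and CYP3A7 expression quantified by qRT-PCR normalised to ACTB, GAPDH and POLR2A.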

Read-out in test [17]: Cytochrome P450 4A22 (Homo sapiens) (UniProt Q5TCH4)
Nature of the test: LTEA_HepaRG_CYP4A22: Life Technologies and Expression Analysis (LTEA) Assay for Cytochrome P450 4A22 (CYP4A22) using HepaRG (AID 2283495). In outline: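 Cryopreserved HepaRG cells, plated and cultured 48 h, then switched to serum-free induction medium and treated 48 h (duplicates, up to 100 uM, half-log steps, 0.5% DMSO). Expression change of CYP4A22 was fitted bidirectionally against vehicle.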

Read-out in test [18]: Intercellular Adhesion Molecule 1 (ICAM1), ICAM1 (gene 3383)
Kind of test: LTEA_HepaRG_ICAM1: Life Technologies and Expression Analysis (LTEA) Assay for Intercellular Adhesion Molecule 1 (ICAM1) using HepaRG (AID 2283507). In short, it runs like this:
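Gain or loss of transcript in HepaRG hepatic cells is quantified by qRT-PCR after 48 h chemical exposure (up to 100 uM, half-log steps), with DMSO as baseline.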

Molecules are shown by their SMILES. The source made the active and inactive calls. The calls were made as follows: active = hit-call score of the fitted dose curve at least 0.9, where 1 is the maximum; inactive = score below 0.9.

Chain of Hypoxia-inducible factor 1-alpha (Homo sapiens) (Q16665 whole entry, looked up): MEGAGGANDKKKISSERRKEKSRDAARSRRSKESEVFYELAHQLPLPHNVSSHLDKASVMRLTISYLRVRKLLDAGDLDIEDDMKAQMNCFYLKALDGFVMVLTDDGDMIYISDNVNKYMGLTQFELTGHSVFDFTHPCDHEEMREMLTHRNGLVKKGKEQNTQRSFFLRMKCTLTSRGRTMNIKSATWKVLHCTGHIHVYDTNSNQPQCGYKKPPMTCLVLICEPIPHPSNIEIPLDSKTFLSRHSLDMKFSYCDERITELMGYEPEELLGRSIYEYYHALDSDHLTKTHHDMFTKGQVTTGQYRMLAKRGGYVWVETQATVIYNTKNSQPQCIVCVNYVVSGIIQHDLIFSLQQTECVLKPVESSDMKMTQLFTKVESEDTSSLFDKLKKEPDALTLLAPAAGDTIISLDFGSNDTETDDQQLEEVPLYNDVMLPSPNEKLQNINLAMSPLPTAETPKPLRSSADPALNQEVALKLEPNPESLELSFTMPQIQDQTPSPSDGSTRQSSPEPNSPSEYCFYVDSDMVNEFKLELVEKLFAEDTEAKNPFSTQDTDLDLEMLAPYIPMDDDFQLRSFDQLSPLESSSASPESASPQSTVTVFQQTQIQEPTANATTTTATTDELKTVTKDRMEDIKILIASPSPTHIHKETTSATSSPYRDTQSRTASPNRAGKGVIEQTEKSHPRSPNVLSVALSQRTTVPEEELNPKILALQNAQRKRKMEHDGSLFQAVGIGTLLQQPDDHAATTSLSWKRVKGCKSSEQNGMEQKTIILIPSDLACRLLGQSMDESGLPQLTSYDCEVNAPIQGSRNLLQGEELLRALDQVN
Chain of Cytochrome P450 3A7 (Homo sapiens) (P24462 whole entry, looked up): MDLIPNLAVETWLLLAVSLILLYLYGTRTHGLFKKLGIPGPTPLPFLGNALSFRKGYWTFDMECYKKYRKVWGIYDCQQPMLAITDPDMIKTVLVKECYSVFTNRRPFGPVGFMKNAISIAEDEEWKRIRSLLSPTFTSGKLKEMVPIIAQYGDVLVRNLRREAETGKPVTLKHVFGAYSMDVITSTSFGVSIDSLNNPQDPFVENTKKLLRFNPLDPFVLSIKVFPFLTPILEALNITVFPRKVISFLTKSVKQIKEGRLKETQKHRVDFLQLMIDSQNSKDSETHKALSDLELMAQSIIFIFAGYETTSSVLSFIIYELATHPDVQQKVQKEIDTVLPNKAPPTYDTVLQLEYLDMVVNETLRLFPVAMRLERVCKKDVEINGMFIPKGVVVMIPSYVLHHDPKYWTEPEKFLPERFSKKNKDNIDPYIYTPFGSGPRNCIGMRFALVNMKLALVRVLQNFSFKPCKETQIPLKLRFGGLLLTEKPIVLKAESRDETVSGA

In the case of `CCCOC(=O)c1ccc(O)cc1`, the result in test [1], in test [2], in test [3], in [4], in [5] and in test [6] was inactive. The call (in [7]; in [8]; in test [9]; in [10]; in test [11]; with HGF (gene 3082)) was inactive. In addition, the call in test [12], in [13], in test [14] and in test [15] was inactive.

Usually AC50 stands for the concentration at which the activity in the assay is half-maximal. As for `CC(=O)NC1(c2cccc(F)c2)CCN(CC[C@@]2(c3ccc(Cl)c(Cl)c3)CN(c3ccccc3)C(=O)CO2)CC1`, the concentration at half-maximal activity (AC50) was 41.5 µM (active) in [1]; 4.05 µM (active) in [16]; 38 µM (active) in test [3]; 65.1 µM (active) in [4]; 41.5 µM (active) in [6]; 27.9 µM (active) in [9]. The AC50 in [12] was 13.1 µM (active); in test [13] it was 41.5 µM (active); in test [14], 76.2 µM (active); in test [15], 77.5 µM (active). Further, the molecule was classed as inactive in test [2], in [5], in test [7], in test [8], in [10] and in test [11]. In addition, the result with HGF (gene 3082) was inactive.

Regarding `NC(=O)N1C(=O)C(C(=O)c2cc(Cl)cs2)c2cc(F)c(Cl)cc21` (configuration not stated), the call (in test [1]; in test [7]; in test [8]; in the test with HGF (gene 3082)) was inactive. The half-maximal activity concentration (AC50) in test [16] is 24.8 µM (active); in test [17], 24.1 µM (active); in test [3], 16.6 µM (active); in test [4], 19.5 µM (active); in test [5] it was 34.1 µM (active); in [6] it was 30.4 µM (active). Also, the concentration at half-maximal activity (AC50) in [9] is 72.3 µM (active); in test [10] it was 22.7 µM (active); in test [11], 20.7 µM (active); in test [12] it was 24.8 µM (active); in test [18], 19.9 µM (active); in test [13], 16 µM (active). Also, the AC50 in [14] is 31.7 µM (active); in [15], 30.9 µM (active).

`COC(=O)CCCCC(=O)OC`: the outcome in [1], in test [16], in test [2], in [3], in [4] and in test [5] was inactive. Further, the result in test [6], in test [7], in test [8], in test [9], in test [10] and in [11] was inactive. Further, the result (with HGF (gene 3082); in [12]; in [13]; in [14]; in test [15]) was inactive.

Turning to `CCC(C)(C)C1CCC(O)CC1` (configuration not stated), the call in test [1], in [16], in test [2], in test [3], in test [4] and in test [5] was inactive. Moreover, the result in test [6], in [7], in test [8], in test [9], in test [10] and in test [11] was inactive. In addition, the outcome (with HGF (gene 3082); in [12]; in test [13]; in test [14]; in [15]) was inactive.

Consider `CCOC(=O)CC(O)(CC(=O)OCC)C(=O)OCC`, for which the molecule was called inactive in test [1], in test [16], in test [2], in test [3], in [4] and in test [5]. Besides, the molecule was classed as inactive in test [6], in test [7], in [8], in [9], in [10] and in test [11]. For the same molecule, the call (with HGF (gene 3082); in test [12]; in [13]; in [14]; in test [15]) was inactive.

The values are drawn from PubChem BioAssay (EPA / NIEHS).
